# Laboratory results reported in the supplement of paper PMC7156485.
# Assays:
# Conditions in all cases: concentration: 10 µM; 24 h
# HCC1569 [1] = test: cell number relative to DMSO (% of DMSO); higher = more cells (less growth inhibition / toxicity)
# Outline: (§1)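 H1.0 nuclear intensity or cell number is expressed as percent of the plate control, with the median of replicates taken. HCC1569 and TDF cells were treated with compounds at 10 µM for 24 h at 37 °C, in triplicate, then fixed and immunostained for H1.0 with DAPI as a nuclear stain. HCC1569 values were smoothed to correct for positional effects.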
# TDF [2] = test: as above
# Outline: as §1
# TDF [3] = test: H1.0 immunofluorescence intensity relative to DMSO (% of DMSO); higher = stronger H1.0 induction, active = 120 or more
# Outline: as §1
# HCC1569 [4] = test: H1.0 immunofluorescence intensity relative to DMSO (% of DMSO); higher = stronger H1.0 induction, active = 140 or more
# Outline: as §1
# 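Wherever H1.0 immunofluorescence intensity relative to DMSO is given: TDF is a line of transformed human dermal fibroblasts of mesenchymal origin.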
# 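Wherever cell number relative to DMSO is given: TDF denotes transformed human dermal fibroblasts of mesenchymal origin.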
Compound,cell number (HCC1569 [1]),cell number (TDF [2]),H1.0 immunofluorescence intensity (TDF [3]),H1.0 immunofluorescence intensity (HCC1569 [4])
CCCCCC(=O)C=CC1C(O)CC(O)C1CC=CCCCC(=O)O (stereo unspecified) [15-keto-prostaglandin F2a],101,108,92.9 (inactive),103 (inactive)
Cl.NCC1OC(C23CC4CC(CC(C4)C2)C3)Cc2c1ccc(O)c2O (stereo unspecified),73.5,68.9,102 (inactive),129 (inactive)
C=CCc1ccccc1OCC(O)CNC(C)C.Cl (stereo unspecified) [Alprenolol.HCl],102,105,90.6 (inactive),102 (inactive)
CC(C)(C)NCC(O)COc1cccc2[nH]c(=O)[nH]c12.Cl (racemic),97.7,110,93.5 (inactive),97.9 (inactive)
O=C(O)c1ccc(NC(=O)[C@H](CC2CCCC2)n2cnc(C(F)(F)F)c2)nc1,100,100,96.9 (inactive),106 (inactive)
COc1ccccc1N1CCN(CC(O)COc2cccc3ccccc23)CC1.Cl.Cl (stereo unspecified) [Naftopidil.2HCl],97.4,98.3,88.6 (inactive),103 (inactive)
CNCCC(Oc1ccc(C(F)(F)F)cc1)c1ccccc1.Cl (stereo unspecified) [Fluoxetine hydrochloride],93.1,85.7,108 (inactive),122 (inactive)
O=C1NC(=O)C(c2cn(CCCn3ccnc3)c3ccccc23)=C1Nc1ccccc1 [PKCb Inhibitor],100,113,87.7 (inactive),104 (inactive)
Cn1c(=O)c2c(nc(C=Cc3cccc(Cl)c3)n2C)n(C)c1=O [8-(3-Chlorostyryl)caffeine],106,94.1,100 (inactive),99.1 (inactive)
